Bioassay records deposited in PubChem by Center for Chemical Genomics, University of Michigan.
Dicer processing – inhibitors of Dicer pre-microRNA processing, primary screen, biochemical, cat-ELCCA, chemiluminescence. Endoribonuclease Dicer (Homo sapiens), Q9UPY3. cat-ELCCA pre-miR-21 Dicer processing; active compounds read high. z-score at 25 µM. actives 6% (n = 47,000). AID 1347074, 2019; in the data active = z-score above about 3, passing the limit was not always enough;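 also: plate controls were vehicle for no effect and no enzyme for full effect; higher signal means more uncleaved substrate so more Dicer inhibition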
* hit, by the source's call. Many of the other results were omitted from the sample, so hits are more common in it than they were.

SMILES | Dicer processing
O=C(O)c1c[nH]c2c(F)cccc2c1=O | -0.49
CCCCCCCc1ccc(NC(=O)NNc2ccccc2C(F)(F)F)cc1 | 8.44
COc1ccc(N2C(=O)C3ON(c4ccccc4)C(c4ccccc4)C3C2=O)cc1 (stereo not drawn) | -0.1
Cc1csc2c(N3CCN(S(=O)(=O)c4cc(C(F)(F)F)cc(C(F)(F)F)c4)CC3)ncnc12 | 0.63
O=C1c2cc(Br)ccc2-c2ccc(Br)cc21 | -0.73
CCOC(=O)C(C)Oc1cc(OC(C)C(=O)OCC)c2c(=O)cc(-c3ccccc3)oc2c1 (stereo not drawn) | 4.13*
COC(=O)c1scc(S(=O)(=O)Cc2cccs2)c1N/N=C(\C#N)S(=O)(=O)c1ccc(Cl)cc1 | 5.62*
O=C1CCCC2=C1C(c1ccc(F)cc1)C1C(=O)c3ccccc3C1=N2 (stereo not drawn) | -0.85
C=CCSc1nnc2c3ccccc3n(CC=C)c2n1 | 3.24*
CC(=O)Nc1ccc(N2C(=O)CC(N3CCCC(C)C3)C2=O)cc1 (stereo not drawn) | 0.76
CN(C)CCCNC(=O)c1c(F)cccc1NC(=O)c1cccs1 | -1.2
Cc1c(C(=O)N(Cc2cccs2)C2CCS(=O)(=O)C2)oc2ccccc12 (stereo not drawn) | 1.68
Nc1nc2c(nc(NCCCN3CCOCC3)n2[C@H]2O[C@@H](CO)[C@H](O)[C@@H]2O)c(=O)[nH]1 | 3.48*
CCC1CCc2c(sc(NC(=O)c3cnccn3)c2C#N)C1 (stereo not drawn) | 0.11
O=C(c1cc2n(n1)C(C(F)(F)F)CC(c1ccco1)N2)N1CCN(c2ccccn2)CC1 (stereo not drawn) | -0.69
c1ccc(-c2nnc(-c3ccccc3)o2)cc1 | 1.15
COC(=O)/C=C1/OC(c2ccc(OC)cc2)=CC1=O | -0.46
Cc1ccccc1N(C(=O)Nc1cccc(Cl)c1)C1=NCC(C)S1 (stereo not drawn) | 0.9
CC1=C(C(=O)OCCOC(C)C)C(c2coc3ccc(C)cc3c2=O)C2=C(CCCC2=O)N1 (stereo not drawn) | 7.16*
Cc1[nH]n(-c2ccccc2)c(=S)c1/C=N/c1nc(-c2ccccc2)cs1 | -2.34
CCN(C(=O)c1cnccc1C(F)(F)F)c1cccc(C)c1C | -0.66
C#CCN1C(=O)C(O)(CC(=O)c2ccc(-n3cccc3)cc2)c2cc(Br)ccc21 (stereo not drawn) | 1.92
COc1cccc(C2Oc3ccccc3C3CC(c4cccs4)=NN32)c1OC (stereo not drawn) | 19.9*
Cn1nc(OC(C)(C)C(=O)NC(C)(C)C)cc1C(F)(F)F | -1.26
CCC1(CC)Cc2ccccc2C2=C(C(=O)N3CCOCC3)C(=O)C(=O)N21 | 3.97*
SMILES | Dicer processing
CN(C)/C=N/NS(=O)(=O)c1ccc(Cl)c(Cl)c1 | -0.62
C=CCOC(=O)c1c(N)oc2c(-c3ccccc3)c3c(C(=O)OCC=C)c(N)oc3cc12 | 1.35
O=c1c(Cc2ccccc2)c(O)c2cccc3c4ccccc4n1c23 | -1.49
COc1ccc(C(=O)c2ccccc2)c(O)c1 | 1.07
CCOC(=O)C1=C(C)NC2=C(C(=O)CCC2)C1c1cc2c(cc1Cl)OCO2 (stereo not drawn) | 0.09
CNC(=O)c1cc(C#N)c(SC)s1 | -0.66
CC(CC(=O)O)CC(=O)Nc1nncs1 (stereo not drawn) | -2.18
Cc1cc(C(=O)NNc2c(Cl)cccc2Cl)nn1-c1c(Cl)cccc1Cl | 1.53
Nc1nnc(SCC(=O)Nc2ccccc2)s1 | 6.02
COc1ccc(N2C(=O)CC(N3CCN(C)CC3)C2=O)cc1 (stereo not drawn) | -1.6
N/C(CS(=O)(=O)c1cccs1)=N\OC(=O)Nc1ccccc1 | 1.27
C=CCSc1nnnn1-c1ccc(OC(=O)C=C(C)C)cc1 | -0.89
CS(=O)(=O)N(C(=O)NC(=O)Nc1ccc(Cl)cc1)c1ccc(Cl)cc1 | -2.74
COc1cccc(C2Nc3ccccc3-c3cc(C)nn32)c1OC (stereo not drawn) | -0.12
COc1ccc(S(=O)(=O)N2CCSC2c2ccccc2OC)cc1 (stereo not drawn) | 0.65
O=C(CC1CC(=O)Oc2ccccc21)Nc1nc2ccccc2s1 (stereo not drawn) | -0.86
O=C1CC(Sc2ccccn2)C(=O)N1c1ccc(Cl)cc1Br (stereo not drawn) | 2.1
Cn1c(Sc2nc3ccc(Cl)cc3s2)nnc1-c1cccs1 | -1.65
NS(=O)(=O)c1ccc(CNS(=O)(=O)Cc2ccccc2)cc1 | -0.27
CC1(C)CC(=O)C2=C(C1)Oc1ccc(Br)cc1C2 | -0.26
CCOC(=O)C1=NN(c2ccccc2)C2c3cc(OC)c(OC)cc3CCN12 (stereo not drawn) | 0.92
CCOC(=O)c1[nH]c2ccc(F)cc2c1NC(C)=O | 2.38
O=C1NC(c2ccccc2Cl)Nc2sc3c(c21)CCCC3 (stereo not drawn) | 5.91*
O=C(CSc1nnc2scc(-c3ccccc3)n12)c1ccccc1 | -1.05
COc1cc(C2c3c(oc4ccccc4c3=O)C(=O)N2CCCN2CCOCC2)ccc1O (stereo not drawn) | 1.19
SMILES | Dicer processing
CCc1ccc(S(=O)(=O)Nc2ccc(-c3cn4cccc(C)c4n3)cc2)cc1 | 7.21*
C=CCOC(=O)C1=C(C)NC2=C(C(=O)CCC2)C1c1ccc(OCC)c(OC)c1 (stereo not drawn) | -0.68
CCCn1c(=O)cc(N)n(-c2ccc(Cl)cc2)c1=O | 5.06*
O=C1c2ccccc2-c2cccc(C(=O)N3CCCCC3)c21 | -1.23
CCN(CC)c1ccc(C2C(C(=O)OC)=C(C)NC3=C2C(=O)CC(C)(C)C3)cc1 (stereo not drawn) | -0.41
CCOC(=O)NC(=S)Nc1ccc(N2CC(C)OC(C)C2)cc1 (stereo not drawn) | 0.9
NC(=O)CSc1nnc(-c2ccc(C(F)(F)F)cn2)s1 | -0.88
COc1ccc(-c2noc(-c3ccc(OC)cc3)n2)cc1 | 1.29
COc1ccc(/C(O)=C2\C(=O)C(=O)N(CCCN3CCOCC3)C2c2ccc(Cl)cc2)cc1 (stereo not drawn) | 1.72
Cc1cc(C)c2c(c1)C(=O)C(c1ccc3cc(O)ccc3n1)C2=O (stereo not drawn) | 2.17
C#Cc1cccc(NC(=S)NNC(=S)Nc2cccc(C#C)c2)c1 | 8.88*
O=C(Oc1ccc2c(=O)c(-c3ccc(Cl)cc3)c(C(F)(F)F)oc2c1)N1CCOCC1 | 3.96*
CCOC(=O)c1cc(-c2ccccc2)n(-c2ccc(N3CCOCC3)cc2)c1C | 4.28*
Cc1cc(=O)oc2cc(OS(=O)(=O)c3cc(C(F)(F)F)cc(C(F)(F)F)c3)c(Cl)cc12 | 4.23*
CCn1c(SC(C)C)nc2sc3c(c2c1=O)CCCC3 | 1.38
COc1ccc(Nc2ncnc3ccccc23)cc1 | 6.18
CC1CCCC(C)N1C(=O)Cn1cc(C(=O)C2CCCCC2)c2ccccc21 (stereo not drawn) | -4.06
Cc1ccc2c(c1)-c1cc(C)nn1C(c1sccc1C)N2 (stereo not drawn) | 0.99
O=C(NNc1ccccc1)c1cc(Cl)ccc1NC(=O)c1cccnc1Oc1ccccc1 | 0.19
COc1cccc(-c2ccc(-c3noc(-c4cc(OC)cc(OC)c4)n3)c(OC)n2)c1 | 0.29
Cc1c(C)n(C(=O)CSc2nc(O)cc(=O)[nH]2)c2ccccc12 | -1.21
COCc1cc(C)nc(N2CCN(Cc3ccccc3)CC2)c1C#N | 0.42
CC1CC(=O)N(Cc2ccc(Cl)cc2)C(=O)C1 | 4.73*
COc1ccc(OC)c(C2C(C#N)=C3N=C(N)c4ccccc4N3C3=C2C(=O)CC(C)(C)C3)c1 (stereo not drawn) | 4.76*
O=C1CC(c2c[nH]c3ccccc23)C(=O)N1c1ccccc1 (stereo not drawn) | 1.2
SMILES | Dicer processing
Cc1noc(/C=C/c2ccccc2OCc2ccc(F)cc2)c1[N+](=O)[O-] | 0.23
O=C(CC1SCCNC1=O)Nc1ccc2c(c1)OCO2 (stereo not drawn) | -0.95
CC(=O)c1sc(-c2ccccc2)cc1NC(=O)CN1CCN(S(=O)(=O)c2ccc(C)cc2)CC1 | 0.77
Cn1ncc2c(NNC(=O)CCC(=O)O)ncnc21 | 0.28
CN1C(=O)c2cccc3cccc(c23)C1=O | -1.13
O=S(=O)(CS(=O)(=O)Oc1ccc(Cl)cc1Cl)Oc1ccc(Cl)cc1Cl | 2.3
Cc1cc(C(=O)Nc2ccc(F)cc2)c(C)o1 | -1.68
